In PubChem BioAssay (EPA / NIEHS):
Some structures have more than one record in an assay (separate samples or runs), and their calls can disagree. Active and inactive are the calls of the source. How the source made its calls: active means hit-call score of the fitted dose curve at least 0.9, where 1 is the maximum; inactive means score below 0.9.

assay: APR_HepG2_p53Act_72hr: Apredica 72-hour HepG2 Assay for p53 Activation (AID 2282923); settings: high-content imaging, actives raise or lower the signal;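 further: average cellular p53 protein immunofluorescence intensity in HepG2 cells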
Method: APR_HepG2_72hr is a cell-based, multiplexed-readout assay that uses HepG2, a human liver cell line, with measurements taken at 72 hours after chemical dosing in a 384-well plate.APR_HepG2_p53Act_72hr is one of 10 assay component(s) measured or calculated from the APR_HepG2_72hr assay. It is designed to make measurements of dna content, a form of viability reporter, as detected with fluorescence intensity signals by HCS Fluorescent Imaging technology.Data from the assay component APR_HepG2_p53Act_72hr was analyzed into 1 assay endpoint. This assay endpoint, APR_HepG2_p53Act_72hr, was analyzed with bidirectional fitting relative to DMSO as the negative control and baseline of activity. Using a type of viability reporter, measures of protein for gain or loss-of-signal activity can be used to understand the signaling at the pathway-level as they relate to the gene TP53. Furthermore, this assay endpoint can be referred to as a primary readout, because this assay has produced multiple assay endpoints where this one serves a signaling function. To generalize the intended target to other relatable targets, this assay endpoint is annotated to the dna binding intended target family, where the subfamily is tumor suppressor.
Cells were treated with dimethyl sulfoxide (DMSO) as a solvent control at a final concentration of 0.5% v/v or with compounds in DMSO with a resulting final DMSO concentration of 0.5% v/v. Compound treatment was done at concentrations of 0.39, 0.78, 1.56, 3.12, 6.24, 12.5, 25, 50, 100, and 200 uM in duplicate on each plate. Cells were treated with compounds for 1, 24, or 72 hr. Carbonyl […] m-chloro-phenylhydrazone (CCCP) and taxol were used as positive controls for mitochondrial function and cytoskeletal stability, respectively; DMSO served as the negative control for this experiment. Cells were fixed by the direct addition of 50 uL formaldehyde in Hank's Balanced Salt Solution (HBSS) to a final concentration of 3.7%. After incubation in the fixation medium for 30 min at room temperature (293-298 K), cells were rinsed twice with HBSS and treated with cell permeabilization buffer (16 uL of 0.5% Triton X-100) for 10 min at room temperature (293-298 K) before labeling. For mitochondrial membrane potential and mitochondrial measurements, pre-fixed cells were incubated with 50 uL of MitoTracker Red CMXRos (Invitrogen) at a concentration of 250 nM for 30 min before fixation. In the remaining cases, post-fixed cells were labeled by incubation with a multiplexed mixture of primary antibodies in HBSS for 60 min at room temperature (293-298 K) to detect immunoreactivity of c-Jun (1:500), phospho-histone H3 (1:100), phospho-histone H2A.x (1:200), p53 (1:400), alpha-tubulin (1:200) and Hoechst 33342 (2 ug/mL). Cells were labeled for multiplexed imaging on two separate plates: a) Hoechst 33342, MitoTracker Red, phospho-histone H3, and alpha-tubulin, and b) Hoechst 33342, phospho-histone H2A.x, and c-Jun. A final rinse with HBSS (50 uL) was performed before analysis. The primary and secondary antibodies for the proteins were phospho-histone H3 (rabbit anti-phospho-histone H3 and FITC-donkey anti-rabbit IgG), phospho-histone H2A.x (mouse anti-phospho-histone H2A.x and FITC-donkey anti-mouse IgG), c-Jun (rabbit anti-phospho-c-Jun and Cy3-donkey anti-rabbit IgG), p53 (sheep anti-p53 and Cy5-donkey anti-sheep IgG), alpha-tubulin (mouse anti-alpha-tubulin and Cy5-donkey anti-mouse IgG). These antibodies are available as the CellCiphr HepG2 assay kit (Millipore).Digital images of each well were captured using a Cellomics ArrayScan VTI (Thermo Scientific Cellomics) (0.8 NA objective, 0.63x optical coupler, and XF-93 filter set) at 20x magnification. The images were acquired using the autofocus feature of the ArrayScan instrument, which entails the following steps. First, the camera focuses on channel 1 (Hoechst 33342), where nuclei are identified. Second, a Z offset of 1 um is used for capturing mitochondria (MitoTracker Red). […]

Row | SMILES | outcome | AC50
1 | O=C(O)C(Cl)(Cl)Cl | inactive | –
2 | Oc1cccc2cccnc12 | – | 4.12 µM (active)
3 | CC(=O)[O][Hg][c]1ccccc1 | – | 4.66 µM (active)
4 | CC12CC1(C)C(=O)N(c1cc(Cl)cc(Cl)c1)C2=O (centres undefined) | inactive | –
5 | CC(C)(OO)c1ccccc1 | – | 45.7 µM (active)
6 | COc1cc(-c2ccc(N)c(OC)c2)ccc1N | inactive | 35.2 µM (active)
7 | CCCCCCCCc1ccc(O)cc1 | inactive | –
8 | C=C(C)C(=O)[O][Sn]([CH2]CCC)([CH2]CCC)[CH2]CCC | – | 0.0408 µM (active)
9 | Cc1ccccc1N | inactive | –
10 | Cn1sc(Cl)cc1=O | – | 106 µM (active)
11 | ClCC(Cl)CCl | inactive | –
12 | O=C1C2(Cl)C3(Cl)C4(Cl)C(Cl)(Cl)C5(Cl)C3(Cl)C1(Cl)C5(Cl)C24Cl (centres undefined) | – | 10.5 µM (active)
13 | CCC(C)(C)c1ccc(O)c(C(C)(C)CC)c1 | – | 29.7 µM (active)
14 | O=C(O)C(F)(F)C(F)(F)C(F)(F)C(F)(F)C(F)(F)C(F)(F)F | – | 10.2 µM (active)
15 | O=C(Nc1ccc2[nH]ccc2c1)c1cc2cc(F)ccc2n1Cc1cccc(F)c1 | – | 19 µM (active)
16 | CCC(=O)C(CC(C)N(C)C)(c1ccccc1)c1ccccc1 (centres undefined) | – | 69.8 µM (active)
17 | NC(=O)O | – | 3.66 µM (active)
18 | CC(C)(C)CC(C)(C)c1ccc(O)cc1 | inactive | –
19 | CC(C)(c1ccccc1)c1ccc(O)c(C(C)(C)c2ccccc2)c1 | inactive | –
20 | CC(C)(C)c1cc(O)ccc1O | inactive | –
21 | ClC1(Cl)C2(Cl)C3(Cl)C4(Cl)C(Cl)(Cl)C5(Cl)C3(Cl)C1(Cl)C5(Cl)C24Cl (centres undefined) | inactive | –
22 | O=c1[nH]c(=O)[nH]c(=O)[nH]1 | inactive | –
23 | C[C@]12CCC(=O)C[C@@H]1CC[C@@H]1[C@@H]2CC[C@]2(C)[C@@H](O)CC[C@@H]12 | inactive | –
24 | C[C@@H]1C[C@@H]([C@H](O)CC2CC(=O)NC(=O)C2)C(=O)[C@@H](C)C1 | – | 4.8 µM (active)
25 | CN(C)N=O | inactive | –
26 | O=C(O)C(F)(F)C(F)(F)C(F)(F)C(F)(F)C(F)(F)C(F)(F)C(F)(F)C(F)(F)C(F)(F)C(F)(F)F | – | 85.3 µM (active)
27 | C=CC(=O)OCCCCCC(C)C | inactive | –
28 | CCN1CCC2(CC1)COc1cc3c(cc12)N(C(=O)c1ccc(-c2ccc(-c4nnc(C)o4)cc2C)cc1)CC3 | – | 59.8 µM (active)
